Data as given in PubChem BioAssay AID2025 (NMMLSC, 2009).
In all, about 330,000 compounds went through this assay and about 980 (0.3%) were called active.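 How the source made its calls: active means percent response vs DMSO below 50%; inconclusive means fewer than 70 events counted for the yeast strain; inactive means the rest.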 The full list was thinned out, with actives kept by preference.

Assay: RPL19A-GFP expression modulators in yeast, primary screen, cell-based, S. cerevisiae, multiplex flow cytometry, MLPCN (AID 2025);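 further: median channel GFP fluorescence of the barcoded RPL19A-GFP strain; ratio of sample median GFP to plate DMSO average so 100% = DMSO; lower means less RPL19A-GFP as with rapamycin TOR inhibition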
Settings: S. cerevisiae RPL19A-GFP strain, 3 h, at 10 µM, stronger effect = lower value

Row | SMILES | percent response vs DMSO
1 | O=C(Nc1ccc(Cl)cc1)Nc1nnc(/C=C/c2ccccc2)s1 | 97.4% (inactive)
2 | O=C(c1cc2ccccc2o1)N1CCN(c2cccc(C(F)(F)F)c2)CC1 | 98.3% (inactive)
3 | OCC(O)CN(c1ccccc1)c1ccccc1 (configuration not stated) | 94.3% (inactive)
4 | CCOc1ccc(C(C(=O)NC2CCCC2)N(C(=O)c2snc(C(N)=O)c2N)C2CCCC2)cc1 (configuration not stated) | 95.8% (inactive)
5 | CCOc1ccccc1NC(=O)C12CC3CC(C1)CC(c1ccc(C)cc1)(C3)C2 | 101% (inactive)
6 | CC(C)CCN1CCN=C1N(C)C | 99.1% (inactive)
7 | C=CCN(CC=C)S(=O)(=O)c1ccc(C(=O)Nc2nc3c(s2)CCc2ccccc2-3)cc1 | 103% (inactive)
8 | Cc1ccc(C(=O)Nc2c(C#N)c(C)c(C)n2Cc2ccccc2)cc1 | 43.3% [may fluoresce violet] (active)
9 | COCC(C)OC(=O)c1c(N)n(CCCN2CCOCC2)c2nc3ccccc3nc12 (configuration not stated) | 27% [may fluoresce violet] (active)
10 | CCc1ccc(-c2cc(C)no2)cc1S(=O)(=O)NCCc1ccc(S(N)(=O)=O)cc1 | 33.8% [may fluoresce violet] (active)
11 | Cc1noc(C)c1S(=O)(=O)NCCc1ccc(S(N)(=O)=O)cc1 | 95.7% (inactive)
12 | Cc1ccc(OCCCCN2CCCCC2)c(Br)c1 | 96.8% (inactive)
13 | COc1ccccc1OCCNCC(O)COc1cccc2[nH]c3ccccc3c12 (configuration not stated) | 103% (inactive)
14 | N#Cc1ccc(C(=O)Nc2nc(-c3cccs3)c(C(=O)C(F)(F)F)s2)cc1 | 97.5% (inactive)
15 | COc1ccc(-c2nc3ccccc3n2CCC(C)C)cc1OC | 98.3% (inactive)
16 | COc1ccccc1CNC(=O)C1CCN(S(=O)(=O)c2ccc3c(c2)CC(C)N3C(=O)C2CC2)CC1 (configuration not stated) | 102% (inactive)
17 | CCCCC(CC)CNC(=O)C(=O)C1C(=O)Nc2ccccc21 (configuration not stated) | 96.8% (inactive)
18 | CC(C)(C)NC(=O)CN(Cc1cccs1)C(=O)CNS(=O)(=O)c1ccccc1 | 107% (inactive)
19 | COc1cc(C(=O)NCCOC(=O)c2cccc(N(C)C)c2)cc(OC)c1OC | 101% (inactive)
20 | CCNS(=O)(=O)c1ccc(NC(=O)c2cncc(Br)c2)cc1 | 96.5% (inactive)
21 | C=C1CCN([C@@H](Cc2ccccc2)C(=O)N2CCOCC2)S(=O)(=O)c2ccccc21 | 102% (inactive)
22 | CCOC(=O)CNC(=O)/C=C/c1c(Cl)cccc1Cl | 94.2% (inactive)

Row | SMILES | percent response vs DMSO
23 | COc1cccc(C2SCC(=O)N2c2cccc(C)c2)c1OC (configuration not stated) | 49.7% [may fluoresce violet] (active)
24 | CSc1cccc(NC(=O)C2CCCN2S(=O)(=O)c2ccc3c(c2)CCC(=O)N3)c1 (configuration not stated) | 100% (inactive)
25 | CCC(c1nnnn1Cc1ccco1)N(Cc1cc2cc(OC)ccc2[nH]c1=O)C1CCCCC1 (configuration not stated) | 39.1% [may fluoresce violet] (active)
26 | COc1ccc(NC(=O)CN(C)C(=O)CC2CCCCC2)cc1 | 96.3% (inactive)
27 | Cc1ccc(C2SCC(=O)N2c2ccccc2)cc1 (configuration not stated) | 103% (inactive)
28 | O=c1c2c(nc3nc[nH]n13)CCC2 | 19.2% [may fluoresce violet] (active)
29 | COc1ccc(N(CCC#N)S(=O)(=O)c2ccc(Cl)cc2)cc1 | 99.2% (inactive)
30 | CCOc1cc(N2CCOCC2)c(OCC)cc1NC(=O)COc1cccc(Cl)c1 | 101% (inactive)
31 | O=C(CCc1ccc(S(=O)(=O)N2CCOCC2)cc1)NN=C1CCCCCCC1 | 101% (inactive)
32 | CC(=O)Nc1ccc(NC(=O)CC2CCCC2)cc1 | 42.2% [may fluoresce violet] (active)
33 | O=C(COc1cc2oc(=O)c3c(c2cc1Cl)CCC3)NCCCN1CCOCC1 | 112% (inactive)
34 | Cc1nc2c(ncn2-c2ccccc2)c(=O)n1NC(=O)CN1CCCC1 | 27.7% [may fluoresce violet] (active)
35 | O=C1N(c2ccc(Cl)cc2)C(c2ccc(Cl)cc2)N2CCCN12 (configuration not stated) | 95.4% (inactive)
36 | CC(=O)Nc1ccc(NC(=O)CS(=O)(=O)c2cn(CC(=O)N3CCCCC3)c3ccccc23)cc1 | 97.7% (inactive)
37 | Cn1ccs/c1=N\S(=O)(=O)c1ccc(C(C)(C)C)cc1 | 43.3% [may fluoresce violet] (active)
38 | O=C(CNC(=O)c1ccc(Cl)cc1Cl)NCC(=O)Nc1ccccc1N1CCOCC1 | 100% (inactive)
39 | CCCCNC(=O)CCNC(=O)c1ccc(C(C)(C)C)cc1 | 47.4% [may fluoresce violet] (active)
40 | CCN(CC)c1ccc(C(=O)N/N=C(\C)c2cccc(OC)c2)cc1 | 103% (inactive)
41 | COc1cccc(CN2CCNC(=O)C2CC(=O)N(C)CCc2ccccn2)c1 (configuration not stated) | 102% (inactive)
42 | COc1cccc(NC(=O)NCCN2CCCCC2)c1 | 96% (inactive)
43 | Cc1cccc(NC(=O)Cn2c(=O)n(Cc3ccccc3)c(=O)c3c(C)c(C)sc32)c1 | 104% (inactive)
44 | O=C(COc1ccc2c(c1)CCC2)N1CCN(c2ccc(F)cc2)CC1 | 95.3% (inactive)

Row | SMILES | percent response vs DMSO
45 | Cc1cc(-c2ccc(C)c(S(=O)(=O)Nc3ccc(S(N)(=O)=O)cc3)c2)on1 | 99% (inactive)
46 | COc1cc(C(C(=O)NC2CCCC2)N(C(=O)c2ccco2)c2ccccc2C(C)=O)cc(OC)c1OC (configuration not stated) | 108% (inactive)
47 | O=C(CS(=O)(=O)c1cn(Cc2ccc(Cl)cc2)c2ccccc12)N1CCOCC1 | 91.2% (inactive)
48 | CC(C)=CCCC1(C)C=Cc2c(ccc3c2[nH]c2cc(O)c(C)cc23)O1 (configuration not stated) | 97.2% (inactive)
49 | O=C(Nc1cc2c3c(c1)CC(=O)N3CCC2)c1ccccc1F | 43.6% [may fluoresce violet] (active)
50 | Cc1nc(C)c(C(=O)Nc2cccc(C)c2C)o1 | 98.6% (inactive)
51 | CCOC(=O)C1CCCCN1Cc1ccc(OC)c(OC)c1OC (configuration not stated) | 94.8% (inactive)
52 | Cc1ccc(SCc2cc(=O)[nH]c(N3CCCCC3)n2)cc1 | 97.5% (inactive)
53 | CC(C)(C)OC(=O)c1c(N)n(CCCN2CCCC2=O)c2nc3ccccc3nc12 | 90% (inactive)
54 | CCOC(=O)c1nnn(-c2nonc2-n2cccc2)c1CN1CCOCC1 | 95.3% (inactive)
55 | CN(C)C(=O)c1cc(Br)ccc1Cl | 95.1% (inactive)
56 | COc1ccccc1CN1CCCC(N2CCN(c3ccc(F)cc3)CC2)C1 (configuration not stated) | 30.8% [may fluoresce violet] (active)
57 | Clc1c(OCCCn2ccnc2)ccc2ccccc12 | 99.7% (inactive)
58 | Cc1cccc(NC(=O)c2ccc3nsnc3c2)c1C | 103% (inactive)
59 | COc1ccc(S(=O)(=O)N2CCOC2CNC(=O)C(=O)NCc2ccncc2)cc1C (configuration not stated) | 99.3% (inactive)
60 | COc1ccccc1S(=O)(=O)NCc1ccc(C(=O)N(C)Cc2ccc(F)cc2)cc1 | 91.3% (inactive)
61 | O=C(C1CCCO1)N(c1ccc(F)cc1)C1C=CS(=O)(=O)C1 (configuration not stated) | 97.9% (inactive)
62 | COc1ccc(/C(C)=N/NC(=O)c2ccc3nc[nH]c3c2)cc1 | 22.1% [may fluoresce violet] (active)
63 | O=C1CN(C(=O)COC(=O)c2cnc(Cl)c(Cl)c2)c2ccccc2N1 | 18.6% [may fluoresce violet] (active)
64 | Cc1c(C#N)c(NC(=O)c2ccccc2)n(Cc2ccccc2)c1C | 92.3% (inactive)
65 | CCCC(=O)N(CCc1ccccc1)Cc1nc2ccccc2c(=O)[nH]1 | 90.4% (inactive)
66 | CC(CN1CCOCC1)OC(=O)c1ccc(C(C)(C)C)cc1 (configuration not stated) | 105% (inactive)

Row | SMILES | percent response vs DMSO
67 | COc1c(C)c2c(c(O)c1C/C=C(\C)CCC(=O)O)C(=O)OC2 | 39.1% [may fluoresce violet] (active)
68 | Cc1c(C(C)(C)O)[nH]c2ccc(C#N)cc12 | 91.7% (inactive)
69 | COc1cc(CNc2ncn[nH]2)ccc1OCc1ccccc1C | 103% (inactive)
70 | CCCC(NC(=O)c1ccco1)c1nc2ccccc2[nH]1 (configuration not stated) | 104% (inactive)
71 | CC(Oc1cc2oc(=O)c3c(c2cc1Cl)CCCC3)C(=O)NCc1ccncc1 (configuration not stated) | 14.1% [may fluoresce violet] (active)
72 | O=C(COc1ccc(-n2cnnn2)cc1)Nc1ccccc1Cl | 33.1% [may fluoresce violet] (active)
73 | CCC(Oc1ccccc1)C(=O)NCc1cccnc1 (configuration not stated) | 100% (inactive)
74 | Cc1c(C(=O)Nc2cccc(-c3nnc4n3CCCCC4)c2)oc2ccccc12 | 111% (inactive)
75 | O=C(CC(NS(=O)(=O)c1ccc(Cl)cc1)c1ccco1)NC1CCCC1 (configuration not stated) | 96.4% (inactive)
76 | COc1ccccc1CN1CCN(Cc2cc(OC)c(OC)cc2OC)CC1 | 106% (inactive)
77 | Cc1ccc(C)c(OCC(=O)N2CCN(C(=O)c3ccco3)CC2)c1 | 110% (inactive)
78 | COCCN(C(=O)CSCc1ccc(C)cc1)c1c(N)n(CC(C)C)c(=O)[nH]c1=O | 93.3% (inactive)
79 | COC(=O)c1cc(C(=O)OCC(=O)Nc2cc(C)on2)cc([N+](=O)[O-])c1 | 41.7% [may fluoresce violet] (active)
80 | Cc1nc2ccccc2c(=O)n1NC(=O)c1ccccc1 | 100% (inactive)
81 | COc1cccc(N=c2oc3c(C)ncc(CO)c3cc2C(N)=O)c1 | 95% (inactive)
82 | CN(c1cccc(NC(=O)Nc2ccc(Cl)cc2)c1)S(C)(=O)=O | 102% (inactive)
83 | Cc1ccc(SCCSc2ncccn2)cc1 | 109% (inactive)
84 | Cc1ccc(CNC(=O)CCS(=O)(=O)c2ccc3c(c2)CC(C)N3C(=O)C2CC2)o1 (configuration not stated) | 17.4% [may fluoresce violet] (active)
85 | CCCc1noc2c1/C(=N\O)CCC2 | 98.8% (inactive)
86 | Nc1c(-c2ccccc2)nnn1Cc1ccccc1 | 93.1% (inactive)
87 | COc1ccc(CN2CCCC(C(=O)c3ccc(Cl)cc3)C2)cc1Cn1cncn1 (configuration not stated) | 105% (inactive)
